About 7,300 (2%) of roughly 360,000 compounds were called active. No stated cut-off is given here; in the data, active means inhibition above about 50%; inactive means the rest. Only a selection was taken, and actives are over-represented in it overall.
assay: blockers of TWEAK-induced Fn14 reporter activity – luciferase reporter cells, uHTS, primary screen (AID 1159606); conditions: TWEAK-stimulated Fn14 reporter cells, luciferase luminescence, 8 h; at 10 µM; active compounds read high

| Compound | inhibition |
| --- | --- |
| CC(=O)c1ccc(S(=O)(=O)N2CCN(C(=O)/C=C/c3ccc4ccccc4n3)CC2)cc1 | 6.75% (inactive) |
| Cc1ccccc1C(CC(=O)c1cccs1)C(C#N)C#N (stereo unspecified) | 83.8% (active) |
| C[C@H]1CN([C@@H](C)CO)C(=O)CCCn2cc(nn2)CO[C@@H]1CN(C)S(=O)(=O)c1ccc(-n2cccn2)cc1 | -16.6% (inactive) |
| O=C1CC(c2ccccc2)C(c2ccccc2)=NN1 (stereo unspecified) | -8.4% (inactive) |
| Cc1noc(C)c1CSCC(=O)Nc1nc2ccc(Oc3ccccc3)cc2s1 | -4.3% (inactive) |
| Cc1ccc(-n2cc3ccc([N+](=O)[O-])cc3n2)cc1 | 39.8% (inactive) |
| CN(Cc1cccc2ncccc12)C(=O)CC1C(=O)NCCN1Cc1ccc(F)cc1 (stereo unspecified) | -1.61% (inactive) |
| CCOC(=O)C(=O)C1C(=O)Nc2ccccc21 (stereo unspecified) | 6.46% (inactive) |
| COC(=O)CCNc1ccc2c(c1)OCCO2 | 93.8% (active) |
| CC(=O)Nc1ccc(S(=O)(=O)N2CCC(C(=O)N[C@@H](Cc3ccccc3)C(=O)O)CC2)cc1 | -3.83% (inactive) |
| COC(=O)c1ccc(NCc2cc(O)ccc2O)cc1 | 88.9% (active) |
| O=S(=O)(NCc1ccccn1)c1ccc(Br)s1 | -7.41% (inactive) |
| Cc1nc(Nc2ccc3c(c2)OCCO3)c2nnn(Cc3ccccc3Cl)c2n1 | 94.4% (active) |
| CCOc1ccccc1-c1cc(C(=O)N2CCOCC2)c2ccccc2n1 | -5.73% (inactive) |
| CC(=O)N1CCC(C(=O)Nc2nc(-c3ccccc3)ns2)CC1 | 14.9% (inactive) |
| CC(=O)OCCN(CCCn1c(-c2ccncc2)nc2ccccc21)c1nc(-c2ccc(C)cc2)cs1 | 4.36% (inactive) |
| CCN(C(=O)CSc1nnc2ccccn12)C1CCS(=O)(=O)C1 (stereo unspecified) | 7.23% (inactive) |
| CC(=O)c1c(C)[nH]c(C(=O)COC(=O)c2cccs2)c1C | -16.3% (inactive) |
| Cc1ccc(C(=O)Nc2ccc3c(c2)OCCO3)cc1S(=O)(=O)N1CCOCC1 | -15.2% (inactive) |
| Cc1ccc(S(=O)(=O)Nc2nc3ccccc3nc2N2CCc3ccccc3C2)cc1 | 86.8% (active) |
| O=C(NCC1CCC(C(=O)O)CC1)OCc1ccccc1 (stereo unspecified) | 3.36% (inactive) |

| Compound | inhibition |
| --- | --- |
| C/C(=N/NC(=S)Nc1ccccc1)c1ccc2c(c1)OCO2 | -46.3% (inactive) |
| O=C(COC(=O)c1cc(=O)[nH]c2ccccc12)NCc1cccc(Cl)c1 | -18.6% (inactive) |
| COc1ccc(C(=O)Nc2nc(-c3ccc(S(=O)(=O)N4CCOCC4)cc3)cs2)cc1 | 93.7% (active) |
| O=C(Nc1ccc(OC(F)(F)F)cc1)c1ccc2c(c1)no[n+]2[O-] | 60.4% (active) |
| O=S1(=O)CC(N2CCSCC2)CN1Cc1cn(Cc2cccc(Cl)c2)nn1 (stereo unspecified) | 0.68% (inactive) |
| COc1ccc(-c2ccc(CN3C(CC(C)C)C(=O)N(Cc4cn(CC5CCCCC5)nn4)CCS3(=O)=O)cc2)cc1 (stereo unspecified) | 24.8% (inactive) |
| c1ccc(C(=NNc2nc3ccccc3s2)c2ccccn2)cc1 | 44.1% (inactive) |
| COc1ccc(/C(N)=N/OC(=O)Cc2ccccc2)cc1 | -44.1% (inactive) |
| C#CCNC(=O)C[C@@H]1C[C@@]2(C(=O)OCC)CCCC=C2N(Cc2ccco2)C1=O | -4.62% (inactive) |
| OCCCNc1nccc(-c2cc(Nc3cccc(Cl)c3)ncn2)n1 | 97.3% (active) |
| O=C1/C(=C\c2ccc([N+](=O)[O-])cc2)CS(=O)(=O)C/C1=C/c1ccc([N+](=O)[O-])cc1 | 103% (active) |
| CCCCNC(=O)C[C@@H]1C[C@@]2(C(=O)OCC)CCC=C2N(Cc2ccco2)C1=O | 11% (inactive) |
| CCCNC(=O)c1c(Cl)cnn1-c1ccc(C)cc1 | -19.4% (inactive) |
| Cc1ccc(-c2cn3cc([N+](=O)[O-])ccc3n2)cc1 | 76.3% (active) |
| CCOc1ccccc1/C=N/Nc1nc2ccccc2o1 | 15.2% (inactive) |
| CCOC(=O)N1CCN(C(=O)Cn2cnc3ccccc3c2=O)CC1 | -13.1% (inactive) |
| O=C(Nc1cccc(-c2nnc(-c3ccccc3)o2)c1)C1CCCO1 (stereo unspecified) | 10.7% (inactive) |
| CC(C)(C)c1ccc(Oc2ccc(N)cc2)cc1 | 99% (active) |
| COc1ccc(C)cc1NC(=O)NCCCCc1ccccc1 | -2.36% (inactive) |
| CCc1cccc(CC)c1NC(=O)COc1ccccc1C(=O)c1cc(C#N)c(=O)n(C2CCCCC2)c1 | 19.8% (inactive) |
| O=C(O)CSCc1ccc(C(=O)O)o1 | -3.63% (inactive) |

| Compound | inhibition |
| --- | --- |
| c1ccc(Cc2c(-c3ccco3)nc3c4ccccc4ccn23)cc1 | 57.8% (active) |
| CC(=O)N1CCN(S(=O)(=O)c2cccc(C(=O)NC3CCC(C)CC3)c2)CC1 (stereo unspecified) | 3.88% (inactive) |
| CC(C)=C(NC(=O)c1ccco1)C(=O)NCCc1nc2ccccc2[nH]1 | 83.7% (active) |
| Cc1ccc(-c2cc(N)on2)cc1 | -5.28% (inactive) |
| CSc1ncccc1C(=O)Nc1ccc2c(c1)OCO2 | 1.24% (inactive) |
| CC1(C(=O)O)CCN1C(=O)/C=C/c1ccccc1 (stereo unspecified) | 4.71% (inactive) |
| C[C@H]1[C@H]2c3nc4ccccc4n3C[C@H]1ON2C1CCCCC1 | -8.66% (inactive) |
| O=C(NNC(=O)c1ccc(-n2cncn2)c([N+](=O)[O-])c1)c1ccccc1 | 2.77% (inactive) |
| CC1(C(=O)NCc2cccc3ccccc23)CCN1Cc1ccc(-c2ccccc2)o1 (stereo unspecified) | 7.77% (inactive) |
| COCCCn1c(-c2cccs2)nc2nc3ccccc3nc21 | 34.3% (inactive) |
| COc1ccccc1C(=O)NC(=S)NC12CC3CC(CC(C3)C1)C2 | 0.54% (inactive) |
| COc1ccc(Cl)cc1NC(=O)COC(=O)C(CC(C)C)N1C(=O)C2CC=CCC2C1=O (stereo unspecified) | -4.03% (inactive) |
| COc1ccc(NC(=O)C2C3CCC(O3)C2C(=O)O)cc1OC (stereo unspecified) | 2.27% (inactive) |
| O=C(COC(=O)/C=C/c1cn(-c2ccccc2)nc1-c1cccnc1)Nc1ccc(Cl)cc1Cl | -65% (inactive) |
| Cc1cc(Cl)c(S(=O)(=O)N(C)C)cc1OCC(N)=O | 12.6% (inactive) |
| COc1ccc(CCNC(=O)c2c(C)nn(-c3ccccc3)c2Cl)cc1 | -12.5% (inactive) |
| CN(Cc1ccccc1)C(=O)[C@@H]1CCCN1C(=O)[C@@H]1CCCN1C(=O)c1c(F)cccc1F | 12.3% (inactive) |
| C=CCn1c(=S)[nH]c2scc(-c3ccco3)c2c1=O | 2.15% (inactive) |
| CC1(C(=O)NS(=O)(=O)c2ccc3ccccc3c2)CCN1C(=O)C1(c2ccc(Cl)cc2)CCC1 (stereo unspecified) | 17.7% (inactive) |

Source: PubChem BioAssay AID1159606 (Sanford-Burnham Center for Chemical Genomics, 2016)
